GRK2 aptamer HTS: inhibitors of human GRK2 displacing RNA aptamer; bead flow cytometry, FAM-aptamer displacement from GRK2; inhibition of aptamer binding, % at 10 µM; actives 0.59% (n = 330,000); AID 488847;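 active = inhibition of aptamer binding above 40%, roughly 3 SD of noise, on plates passing a quality check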;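 also: median bead fluorescence of bound FAM aptamer so fluorescent compounds give negative values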
MEKK2 WT-MEK5: raises or lowers MEK5 binding to wildtype human MEKK2 PB1 domain; actives 1.1% (n = 290,000); bead flow cytometry, Alexa488-MEK5 binding to MEKK2 WT; actives lie on both sides; Q9Y2U5; binding response (% of control), % at 10 µM; AID 1531; in the data active = binding response below about 67% or above about 130%
MEKK2 mut-MEK5: signal of MEK5 binding to mutant human MEKK2 PB1 domain; percent response, % at 10 µM; actives 0.35% (n = 290,000); bead flow cytometry, Alexa488-MEK5 binding to MEKK2 mutant; AID 1530; in the data active = percent response above about 24%, passing the limit was not always enough
MEKK3 PB1 HTS: MEKK3-MEK5 PB1 interaction, increase or decrease; Q99759; bead-based flow cytometry, Alexa488-MEK5 binding to MEKK3; actives lie on both sides; 0 = blocked by unlabeled MEK5, 100 = vehicle; actives 1.4% (n = 290,000); binding response (% of control), % at 10 µM;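 active = binding response more than 3 SD above or below the average of its plate-row segment, actives on both sides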;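 also: Alexa488 bead fluorescence after subtracting the streptavidin-only scavenger bead signal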
Target sequence (Q99759 whole entry, looked up): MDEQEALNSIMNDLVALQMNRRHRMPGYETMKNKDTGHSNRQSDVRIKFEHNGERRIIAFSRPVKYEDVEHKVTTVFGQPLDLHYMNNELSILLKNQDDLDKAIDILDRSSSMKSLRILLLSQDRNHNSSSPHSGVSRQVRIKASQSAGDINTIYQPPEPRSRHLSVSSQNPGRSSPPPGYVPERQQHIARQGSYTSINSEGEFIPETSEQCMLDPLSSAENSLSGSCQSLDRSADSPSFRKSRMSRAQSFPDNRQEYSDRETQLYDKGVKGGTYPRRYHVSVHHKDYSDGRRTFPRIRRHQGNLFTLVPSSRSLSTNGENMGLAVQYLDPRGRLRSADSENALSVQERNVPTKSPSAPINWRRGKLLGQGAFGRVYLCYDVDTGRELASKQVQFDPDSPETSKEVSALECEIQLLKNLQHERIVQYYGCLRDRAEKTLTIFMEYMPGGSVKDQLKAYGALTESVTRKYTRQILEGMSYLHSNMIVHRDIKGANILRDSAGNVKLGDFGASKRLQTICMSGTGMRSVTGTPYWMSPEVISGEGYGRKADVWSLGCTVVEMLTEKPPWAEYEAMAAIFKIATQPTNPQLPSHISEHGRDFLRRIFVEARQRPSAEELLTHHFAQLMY
Each line names hits and unclear results; the compound was inactive in the other large screens; [ ] = remark or other dose. Hits are enriched below; roughly 2.5% of the tested compounds scored in any of these assays.

O=C(NCCCn1ccnc1)/C(=C\c1cccnc1)NC(=O)c1cccc(Br)c1	GRK2 aptamer HTS 66
CCN(CC)S(=O)(=O)c1ccc(N2CCOCC2)c(NC(=O)c2cccc3ccccc23)c1	none
COc1ccccc1-n1cc([C@@H]2C[C@H]3CN(c4ccccc4)C(=O)[C@]34CCCN24)cn1	MEKK2 mut-MEK5 138
CS(=O)(=O)c1ccccc1C(=O)Nc1ccc(S(=O)(=O)N2CCCC2)cc1	none (no result: MEKK2 WT-MEK5, MEKK2 mut-MEK5, MEKK3 PB1 HTS)
COc1ccc(-n2nc3c(N4CCC(C(=O)N5CCC(C)CC5)CC4)nnc(C)c3c2C)cc1	MEKK2 WT-MEK5 476, MEKK2 mut-MEK5 920, MEKK3 PB1 HTS 139
CCC(=O)N1N=C(c2cccs2)CC1c1ccco1 (stereo not drawn)	MEKK2 WT-MEK5 13
COc1ccc(-n2cc(CNCCc3nc(C)cc(C)n3)c(-c3ccccc3Cl)n2)cc1	none
O=C(NCCN1CCOCC1)c1ccccc1OCc1ccccc1	none (no result: MEKK2 WT-MEK5, MEKK2 mut-MEK5, MEKK3 PB1 HTS)
CC(=O)OCCCNc1cc(Sc2ccc(C)cc2)c2nonc2c1[N+](=O)[O-]	MEKK3 PB1 HTS 130
Cc1cccc(NS(=O)(=O)c2ccc3c(c2)Cc2cc(S(=O)(=O)Nc4cccc(C)c4C)ccc2-3)c1C	MEKK2 WT-MEK5 -3.0
Cc1cccc(OCC(=O)Nc2ccc3oc(=O)ccc3c2)c1	none
c1ccc(Nc2nc(NCC3CCCO3)c3ccccc3n2)cc1 (stereo not drawn)	none
Cc1nn(C)cc1NC(=O)CC12CC3CC(CC(C3)C1)C2	MEKK3 PB1 HTS 141
CCc1nc(NC(C)(C)C)c2cnn(-c3ccccc3)c2n1	none
CCn1nc(C)c(NC(=O)CC23CC4CC(CC(C4)C2)C3)c1C	none
COc1ccc(C(OCC(O)CNCCc2ccccc2)c2ccc(OC)cc2)cc1 (stereo not drawn)	MEKK2 WT-MEK5 151
CCN(CC)CCNc1ncnc2c1sc1nc(N3CCCC3)c3c(c12)CC(C)(C)OC3	MEKK2 WT-MEK5 150
O=C(CN(C(=O)c1ccccc1Cl)N1C(=O)C2C3C=CC(C3)C2C1=O)c1cccs1 (stereo not drawn)	none
Clc1nc(Nc2ccc(N3CCOCC3)cc2)c2ccccc2n1	none
C=C(C)C(=O)Nc1cccc(C2=NOC3(C2)C[C@@H](C(N)=O)N(C(=O)c2ccc(OC)cc2)C3)c1 (stereo partly drawn)	GRK2 aptamer HTS 95
Cc1oc(=O)cc(OCc2ccccc2)c1C	GRK2 aptamer HTS 45 (no result: MEKK2 WT-MEK5, MEKK2 mut-MEK5, MEKK3 PB1 HTS)
Nc1nc(N)c2cc(Sc3ccc4ccccc4c3)ccc2n1	MEKK2 WT-MEK5 157
O=C1CC(C(=O)O)(c2ccccc2)c2cccc(F)c21 (stereo not drawn)	none
O=C(C1CCC(CNS(=O)(=O)c2cccs2)CC1)N1CCN(c2ccc(F)cc2)CC1 (stereo not drawn)	MEKK3 PB1 HTS 77[inhibitor]
O=C(NC(=S)NC(CO)c1ccccc1)c1ccc(F)cc1 (stereo not drawn)	none
CCN(CC)C(=O)C1CCC(CNS(=O)(=O)c2cccc3cccnc23)CC1 (stereo not drawn)	none
O=C(CSc1ccc(Cl)cc1)c1ccco1	GRK2 aptamer HTS 58
COc1ccccc1N1CC(C(=O)Nc2nnc(SCc3ccccn3)s2)CC1=O (stereo not drawn)	none
CCN(CC)CCCNC(=O)CCC(=O)NNc1nc2ccccc2c2nc(C)nn12	none
C=CCN(C(=O)c1csnn1)C(C(=O)NCc1ccc(F)cc1)c1ccccc1F (stereo not drawn)	none
COc1cccc(Cn2cc(C(=O)NCCN(C)C)nn2)c1	none
CCCCCN(C(=O)CCC(=O)OCc1cccc(C(F)(F)F)c1)c1c(N)n(CCCC)c(=O)[nH]c1=O	none
c1ccc(C2(Cn3ccc4ccccc43)OCCO2)cc1	MEKK2 WT-MEK5 12
N#Cc1cnc2nc(SCc3ccccc3)nn2c1	none
COc1cccc(NC(=O)c2ccc(N3C(=O)C4CC=CCC4C3=O)cc2)c1 (stereo not drawn)	none (no result: MEKK2 WT-MEK5, MEKK2 mut-MEK5, MEKK3 PB1 HTS)
COc1ccc(N(CC(=O)Nc2ccc(C(N)=O)cc2)S(=O)(=O)c2ccc(C)c([N+](=O)[O-])c2)cc1	MEKK2 WT-MEK5 -7.0
Cc1ccc(C(=O)N/C(=C\c2ccc(-c3ccc([N+](=O)[O-])cc3)o2)C(=O)NC2CCS(=O)(=O)C2)cc1 (stereo not drawn)	MEKK2 WT-MEK5 4.0
COc1ccccc1CCCNC(=O)C1CCC(=O)N(CCc2ccc(Cl)cc2)C1 (stereo not drawn)	none
CCOC(=O)c1c(C)n(-c2ccc(C)cc2)c2ccc(OCC(O)CNCCCO)cc12 (stereo not drawn)	MEKK2 WT-MEK5 181
Cn1cc(/C=C2\SC(=S)N(NC(=O)c3cccc(Cl)c3)C2=O)c2ccccc21	MEKK2 WT-MEK5 48[inhibitor] (no result: GRK2 aptamer HTS)
COc1ccc(NC2CCCN(C(=O)Cn3ccc(C)n3)C2)cc1OC (stereo not drawn)	none
Nc1c(N(CCCO)C(=O)C2CCCCC2)c(=O)[nH]c(=O)n1Cc1ccccc1	none (no result: MEKK2 WT-MEK5, MEKK2 mut-MEK5, MEKK3 PB1 HTS)
O=C(CCc1ccccc1)Nc1nc2n(n1)C(c1ccccc1)CC(=O)N2 (stereo not drawn)	none
Cc1ccc(-c2c(C(=O)N/N=C/c3cccc(Cl)c3)nnn2-c2nonc2N)cc1	MEKK2 WT-MEK5 135
CCN(CC)c1ccc(/C=N/NC(=S)NCc2ccccc2)c(O)c1	GRK2 aptamer HTS 42
O=C(COc1cccc2cccnc12)Nc1ccccc1N1CCOCC1	none
CCOc1ccccc1-c1c2cc(O)c(=O)cc-2oc2cc(O)c(O)cc12	MEKK2 WT-MEK5 166, MEKK2 mut-MEK5 51, MEKK3 PB1 HTS 137 (no result: GRK2 aptamer HTS)
CCN(CC)c1ccc(/C=C/c2cc(-c3ccccc3)c3ccccc3n2)cc1	MEKK3 PB1 HTS 74[inhibitor]
CCc1cc(CNC(=O)c2ccc(OC3CCN(CCc4ccccc4)CC3)cc2)on1	GRK2 aptamer HTS 49
COc1cc(C(CCN2CCCC2)c2c(OC)cc(OC)c3c(C)cc(=O)oc23)cc(OC)c1OC (stereo not drawn)	none (no result: GRK2 aptamer HTS)
CCCOc1ccc(C(=O)CCC(=O)OCC(=O)Nc2ccc(OCC)cc2)cc1	GRK2 aptamer HTS 85
COc1ccccc1S(=O)(=O)Cc1ccc(C(=O)NCCCN2CCN(c3ccc(F)cc3)CC2)o1	MEKK2 WT-MEK5 140
COc1ccc(C)cc1NC(=O)NNS(=O)(=O)c1ccc(NC(C)=O)cc1	MEKK2 WT-MEK5 47[inhibitor], MEKK3 PB1 HTS 39[inhibitor] (no result: GRK2 aptamer HTS)
CCOC(=O)c1c(-c2ccccc2)csc1/N=C/C1C(=O)CCCC1=O	MEKK2 mut-MEK5 70
Fc1ccccc1CNc1nc(-c2cccnc2)nc2ccccc12	MEKK2 WT-MEK5 21[inhibitor], MEKK2 mut-MEK5 31
CC(C)[C@H](NS(=O)(=O)c1ccccc1)C(=O)OCC(=O)Nc1cccc(S(N)(=O)=O)c1	GRK2 aptamer HTS 71 (no result: MEKK2 WT-MEK5, MEKK2 mut-MEK5, MEKK3 PB1 HTS)
COCCOC(=O)/C(=C/c1ccc(OC(=O)c2ccccc2)cc1)C(C)=O	MEKK2 WT-MEK5 4.0
Cc1ccccc1N1CCN(C2CCCN(C(=O)c3cnsn3)C2)CC1 (stereo not drawn)	MEKK2 WT-MEK5 65[inhibitor], MEKK3 PB1 HTS 77[inhibitor]
CCCn1c(SCC(=O)N2c3ccccc3Sc3ccccc32)nc2c1c(=O)n(C)c(=O)n2C	none
O=C(O)c1ccccc1N/N=C/C1=C(N2CCOCC2)C(=C\c2ccccc2)/CC1	none
Cc1ccc(/C=N/Nc2ccnc3cc(Cl)ccc23)c(C)c1	MEKK2 WT-MEK5 167
O=C(Cc1cccs1)N1CCN(S(=O)(=O)c2ccc(Br)cc2)CC1	none

Screens from PubChem.
